CHX counter: counter-screen for Shiga toxin inhibitors: cycloheximide protein synthesis inhibition | cell reporter, cycloheximide protein synthesis inhibition counterscreen | max response, % | 300,000 tested, 12% active | AID 2314; in the data active = max response mostly above about 13%, no sharp cut-off; inactive = mostly below about 14%; note: read at 38.3 µM for the half of the compounds with a filed dose; 0% is about no effect
TbPYK inhibitor: blocks Trypanosoma brucei pyruvate kinase. Q57TT1. TbPYK enzyme, Kinase-Glo Plus ATP luminescence, 45 min. Potency, µM (doses to about 76.8 µM), for the others: at the highest dose activity, negative = inhibition, actives largely listed as inhibitors. 410,000 tested, 0.12% active. AID 624173; note: potency is the fitted concentration of half-maximal effect; % is set by controls: 0 for no effect and ±100 for the full control effect; nearly all actives have a fitted effect of over 50% in size
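In this concentration-response screen, enzyme-free wells defined baseline while DMSO plates tracked drift. Each reaction combined TbPYK, substrate, compound and 130 uM ADP for 45 min at room temperature. Kinase-Glo Plus luminescence gave the signal.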
Giardia FBPA inh: inhibitors of Giardia lamblia fructose-1,6-bisphosphate aldolase | 290,000 tested, 0.71% active | AID 2451 | Potency, µM (titrated, usually from 59.6 µM), inactives show at the highest dose activity, negative = inhibition, most hits filed as inhibitors | A8B2U2 | purified Giardia FBPA; note: potency is the fitted concentration of half-maximal effect; % is set by controls: 0 for no effect and ±100 for the full control effect; nearly all actives have a fitted effect of over 55% in size
Target sequence (A8B2U2 whole entry, looked up): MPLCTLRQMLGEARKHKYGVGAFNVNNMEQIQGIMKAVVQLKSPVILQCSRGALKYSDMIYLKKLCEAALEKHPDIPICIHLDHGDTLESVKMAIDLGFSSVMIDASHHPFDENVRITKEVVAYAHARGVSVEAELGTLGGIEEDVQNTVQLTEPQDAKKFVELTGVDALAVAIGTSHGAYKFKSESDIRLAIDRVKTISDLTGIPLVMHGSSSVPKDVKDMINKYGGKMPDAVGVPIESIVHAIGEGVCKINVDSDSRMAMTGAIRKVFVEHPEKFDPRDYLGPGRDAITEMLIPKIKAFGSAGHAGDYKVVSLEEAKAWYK
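Giardia FBPA (40 nM reagent) was preincubated 10 min at RT with compound (up to 57.5 uM final), then substrate plus GAPDH/TPI/NAD/arsenate coupling system with diaphorase/resazurin was added; resorufin fluorescence (525/598 nm) was read after 20 min.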
LmPK inh: blocks Leishmania mexicana pyruvate kinase activity | Potency, µM (series often up to 57.5 µM), for inactives: at the highest dose activity change, negative = inhibition, hits mostly inhibitors | Q27686 | 290,000 tested, 0.37% active | purified LmPK, Kinase-Glo ATP luminescence, 1 h | AID 1721; note: potency is the fitted concentration of half-maximal effect; % is set by controls: 0 for no effect and ±100 for the full control effect
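Pyruvate kinase activity monitored as ATP production (luciferase luminescence). Conditions: 0.1 nM enzyme, 0.5 mM PEP, 0.1 mM ADP, 1 h, RT; normalized against uninhibited and no-enzyme wells.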
Sm TGR block: S. mansoni TGR enzyme inhibition | 360,000 tested, 3% active | AID 485364 | Q962Y6 | purified TGR, DTNB reduction, TNB absorbance 405 nm | Potency, µM (titrated, usually from 114 µM), for the others: at the highest dose activity change, negative = inhibition, most hits filed as inhibitors; note: potency is the fitted concentration of half-maximal effect; % is set by controls: 0 for no effect and ±100 for the full control effect; nearly all actives have a fitted effect of over 60% in size
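First, TGR (20 nM dispensed) and NADPH were mixed with compound. Second, a 15 min room-temperature incubation followed. Third, further NADPH and then DTNB were added to start the reaction. Finally, TNB absorbance was monitored kinetically.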
Shiga inhibitor: Shiga toxin inhibition | Vero cells, Shiga toxin protein synthesis inhibition reporter | inhibition, % at 38.7 µM | 290,000 tested, 9.2% active; in the data active = inhibition mostly above about 28%, no sharp cut-off; inactive = mostly below about 43%; note: 0% is about no effect
Numbers without * were called inactive; u = inconclusive; x = no result shown; [ ] = remark or other dose. The full list was thinned out, with hits kept by preference. Unless noted, calls come from the whole dose curve; as a rule, active = well fitted curve in the direction sought with a large enough effect; inconclusive = small, poorly fitted or top-dose-only effect, or another doubt; inactive = no such curve, though single readings can be large; an effect the other way counts as inactive or inconclusive.

SMILES	CHX counter	TbPYK inhibitor	Giardia FBPA inh	LmPK inh	Sm TGR block	Shiga inhibitor
CCc1nnc(NC(=O)c2nc(SCc3ccc(F)cc3)ncc2Cl)s1	x	-4.4%	x	x	5.8%	x
COc1ccc(C2=CC3=C(Br)C(=O)C(C)(OC(=O)c4cccs4)C(=O)C3=CO2)cc1 (configuration not stated)	x	-5.2%	-3.6%	x	x	x
O=c1c2ccccc2[nH]c(=S)n1-c1ccc2c(c1)OCCO2	44.8*	-2.3%	-5.7%	-3.2%	0.3%	99.0*
Clc1ccc(-n2ncc3c(N4CCCC4)ncnc32)cc1	77.0*	1.8%	0.0%	-3.9%	-29.6%	120.4*
CCNC(=O)NC(=O)COc1ccccc1C#N	36.4*	8.3%	6.6%	-13.0%	4.1%	81.1*
Nc1ccc(NC(=O)c2ccco2)c(Cl)c1	14.9	3.3%	3.8%	2.3%	x	25.1
CC(=O)N1CCc2cc(C(=O)CN3CCN(c4cccc(Cl)c4)CC3)ccc21	1.6	-6.4%	-11.6%	5.0%	25.1µM*	-4.5
CCOC(=O)c1sc(N2C(=O)C(O)=C(C(=O)c3ccco3)C2c2ccc(C)o2)nc1C (configuration not stated)	6.8	0.0%	-30.0%	6.3%	7.94µM*	4.2
Cc1cc(C(=O)Nc2nc3ccc(Cl)cc3s2)nn1C	23.8*	-3.1%	0.4%	4.8%	1.2%	92.5*
Cc1c(NC(=O)CCc2ccccc2)cccc1[N+](=O)[O-]	5.4	-3.7%	2.3%	-1.0%	-4.1%	16.1
Cc1ccc(-c2cc3c(n2-c2ccc(C(=O)O)cc2)CCCC3=O)cc1	19.1*	-8.9%	3.5%	4.0%	0.0%	64.0*
CC(C)(C)c1ccc(C(=O)Nc2onc3c2CCCC3)cc1	x	-4.8%	x	x	11.0%	x
CCOC(=O)c1sc(N2C(=O)C(O)=C(C(=O)c3ccco3)C2c2ccc([N+](=O)[O-])cc2)nc1C (configuration not stated)	x	0.5%	x	x	x	x
C=CCN1C(=O)/C(=C/c2cc(C)n(-c3cccnc3)c2C)C(=O)NC1=S	3.4	-15.2%	u	6.1%	u	-3.9
COc1ccc(NS(=O)(=O)c2ccc3c(c2)CCN3C(=O)CCC(=O)O)cc1OC	32.9*	-2.6%	-9.7%	-0.2%	2.8%	64.4*
COc1ccc2[nH]cc(CCN)c2c1	-2.4	-4.4%	-1.1%	-0.9%	-16.7%	-3.3
O=C(O)c1cc(O)c2c(c1)[C@@H]([C@H]1c3cc(C(=O)O)cc(O)c3C(=O)c3c(O[C@@H]4O[C@H](CO)[C@@H](O)[C@H](O)[C@H]4O)cccc31)c1cccc(O[C@@H]3O[C@H](CO)[C@@H](O)[C@H](O)[C@H]3O)c1C2=O	x	-8.4%	x	x	x	x
CCOC(=O)c1cnc(SCC(=O)OC)nc1N	33.8*	2.7%	0.3%	0.5%	0.0%	71.8
COc1ccc(C(=O)c2c[nH]c(C(=O)NCC3CCCO3)c2)cc1 (configuration not stated)	21.2*	-7.2%	-1.8%	3.0%	-1.9%	27.6
Cc1cccc(Nc2nnc(SCC(=O)NCc3cccs3)s2)c1C	11.6	10.4%	2.9%	7.4%	-8.7%	41.6*
CS(=O)(=O)c1ccc2nc(NC(=O)CCNC(=O)c3ccccc3Cl)sc2c1	x	6.1%	x	x	0.7%	x
COc1ccccc1NC(=O)C(C)Sc1nnc2ccc3ccccc3n12 (configuration not stated)	x	-10.6%	x	x	u	x
COc1ccc(C(=O)Nc2ccc3[nH]ncc3c2)cc1	18.9*	0.2%	-4.6%	-5.2%	-22.1%	52.7*
COC(=O)c1ccc(CC(=O)c2nc3ccccc3s2)cc1	20.3*	-2.2%	5.1%	-1.3%	-12.2%	19.7
COc1ccc(C(=O)NC(=S)NNC(=O)c2ccco2)cc1	27.5*	-15.0%	6.9%	4.9%	-22.3%	21.8
SMILES	CHX counter	TbPYK inhibitor	Giardia FBPA inh	LmPK inh	Sm TGR block	Shiga inhibitor
CC(C)c1onc(C(=O)Nc2cccc(Cl)c2)c1[N+](=O)[O-]	25.3*	8.7%	-10.6%	2.4%	u	34.9
O=C(/C=C/c1ccco1)NC(=S)Nc1cccc([N+](=O)[O-])c1	22.7	-4.5%	-15.0%	4.2%	44.7µM*	19.0
Cc1cc(C)c(OCC(=O)N(Cc2ccc(N(C)C)cc2)CC2CCCO2)c(C)c1 (configuration not stated)	x	-19.1%	x	x	0.0%	x
CCC(C)Nc1ccc(NC(C)CC)cc1 (configuration not stated)	x	-5.4%	x	x	31.6µM*	x
COc1ccc(N2C(=S)NC3N2C(=S)NC3(C)c2ccccc2)cc1 (configuration not stated)	36.8*	-14.6%	u	-7.1%	-3.8%	55.6*
CC1(C)Cc2nc3sc4c(=O)n(Cc5ccccc5)cnc4c3cc2CS1	-1.6	2.0%	4.9%	2.0%	-0.2%	7.5
O=C(Nc1ccccc1C(=O)N/N=C/c1ccncc1)c1ccccc1	21.7	u	-1.0%	25.1µM*	2.2%	16.7
Cc1cccc(NC(=S)NNC(=S)NCc2ccccc2)c1	44.3*	-17.2%	18.3%	6.8%	-5.4%	48.5
Cc1cc(C(=O)Nc2cccc(C(=O)O)c2)oc1C	38.5*	u	-0.8%	u	7.3%	81.0*
O=C(Nc1ccc(C(=O)N2CCOCC2)cc1)c1cccs1	18.4	1.6%	-4.1%	u	-6.3%	50.6
O=C(CCSc1ccc(Cl)cc1)N1CCN(c2ncccn2)CC1	16.7*	-10.7%	1.8%	1.4%	0.6%	37.7
Oc1c(C(c2ccccc2F)N2CCN(c3ccccc3F)CC2)sc2nc(-c3ccco3)nn12 (configuration not stated)	x	2.4%	x	x	-0.7%	x
O=C(NCCc1ccccc1)c1ccc(Cl)c([N+](=O)[O-])c1	64.4*	-1.1%	-1.6%	3.1%	-10.3%	135.9*
CCOC(=O)N/N=C/c1ccccc1F	33.3*	1.5%	1.0%	-24.0%	-21.3%	82.7*
O=C(CN1CCN(c2ncc(C(F)(F)F)cc2Cl)CC1)N1CCN(c2ncc(C(F)(F)F)cc2Cl)CC1	0.9	3.4%	-9.4%	8.9%	9.3%	-12.0
Cc1ccccc1/C=N/Nc1ncnc2nc[nH]c12	20.6*	-1.7%	-6.5%	-27.2%	0.1%	71.9*
O=C(N/N=C/c1ccccc1OC(F)F)C1=COCCO1	27.4*	-1.0%	-11.0%	-6.9%	4.7%	63.6*
CC1CCN(S(=O)(=O)c2ccc3[nH]ccc3c2)CC1	x	2.5%	x	x	1.6%	x
CC(=O)Nc1ccc2c(c1)nc1n2CCOC1	0.2	-19.6%	-1.2%	-4.3%	1.6%	13.9
NC(=S)N1CCCc2ccccc21	8.6	-0.2%	-10.2%	-0.3%	0.0%	12.3
CCCCOc1ccc(CSc2ncn[nH]2)cc1	25.9*	-1.8%	-8.1%	0.7%	2.4%	60.5
Cc1ccc(C(=O)N2CCCC(Nc3ccc(F)cc3)C2)cc1C (configuration not stated)	7.4	1.3%	x	-6.8%	79.4µM*	-5.5
CCCCCCSc1ccc([C@@H]2[C@H]3C(=O)N(C)C(=O)[C@H]3[C@]3(C(=O)OC)CCCCN23)cc1OC	x	-8.9%	x	x	u	x
O=C(C=Cc1ccco1)c1cc(Cl)ccc1O	x	-1.2%	x	x	x	x
COc1cccc(-c2cnc3c(NC(C)=O)cc(-c4ccc(S(C)(=O)=O)cc4)cn23)c1	x	0.5%	x	x	x	x
O=C(Nc1ccc2c(c1)OCO2)c1c(F)cccc1F	33.4*	1.3%	-5.7%	-21.2%	6.5%	74.8*

High-throughput results: PubChem, National Center for Advancing Translational Sciences (NCATS)
